# Unmarked numbers belong to inactive results.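 How the source made its calls: active = AUC reduced over 20% with Padj below 0.05 in at least 2 of 3 replicates; inactive = otherwise.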
# Tests used:
# Test in all cases: growth AUC relative to DMSO control (median of replicates) (fraction); higher = more growth (less inhibition), active = hit call of the paper
# Details in all cases: 20 µM; 24 h
# Coprococcus comes = test system: Coprococcus comes
# Procedure, shortened: (§1)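 Gut bacteria were grown singly in mGAM at 37 °C without oxygen, from OD600 0.05, alongside 20 µM compound in 1% DMSO, and OD600 was read each hour for 24 h. Area under the growth curve was normalised to the median of solvent-only wells per plate, or to row and column medians on the industrial chemical plate. The minimum OD was set to 0 beforehand, and the reported value is the median of three biological replicates grown on separate days.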
# Escherichia coli ED1a = test system: Escherichia coli ED1a
# Procedure, shortened: as §1
# Escherichia coli IAI1 = test system: Escherichia coli IAI1
# Procedure, shortened: as §1
# Eubacterium rectale = test system: Eubacterium rectale
# Procedure, shortened: as §1
# [1] = test system: Fusobacterium nucleatum subsp. animalis
# Procedure, shortened: as §1
# Lactobacillus gasseri = test system: Lactobacillus gasseri
# Procedure, shortened: as §1
# Lactobacillus paracasei = test system: Lactobacillus paracasei
# Procedure, shortened: as §1
# Odoribacter splanchnicus = test system: Odoribacter splanchnicus
# Procedure, shortened: as §1
# [2] = test system: Parabacteroides distasonis
# Procedure, shortened: as §1
# Parabacteroides merdae = test system: Parabacteroides merdae
# Procedure, shortened: as §1
# Roseburia intestinalis = test system: Roseburia intestinalis
# Procedure, shortened: as §1
# Streptococcus salivarius = test system: Streptococcus salivarius
# Procedure, shortened: as §1
Compound,growth AUC (Coprococcus comes),growth AUC (Escherichia coli ED1a),growth AUC (Escherichia coli IAI1),growth AUC (Eubacterium rectale),growth AUC [1],growth AUC (Lactobacillus gasseri),growth AUC (Lactobacillus paracasei),growth AUC (Odoribacter splanchnicus),growth AUC [2],growth AUC (Parabacteroides merdae),growth AUC (Roseburia intestinalis),growth AUC (Streptococcus salivarius)
O=C1NCCN1,1.04,1.05,1.06,1.01,1.03,0.984,0.904,1.04,1.02,1.04,1.24,1.02
c1ccc2cc3ccccc3cc2c1,0.927,0.987,0.967,1.27,1.01,0.914,0.923,0.999,0.758,0.958,0.933,0.919
CC(Oc1ccc(Cl)cc1Cl)C(=O)NC(C)(C#N)C(C)C (centres undefined),1.02,0.989,1.01,1.13,0.972,0.803,0.997,0.838,0.65 (active),0.981,0.968,0.918
Cc1ccc(Cl)cc1,1,1.01,1.05,0.962,1.1,1.06,0.997,0.964,0.984,0.99,1,1.02
COc1ccc(NC(=O)N(C)C)cc1Cl,1.03,0.981,0.957,1.01,0.973,0.916,1.02,1.1,0.99,0.916,0.925,0.927
COC(=O)C(C)Oc1ccc(Cl)cc1C (centres undefined),1.04,0.991,1,0.997,1.03,1.06,1.01,1.02,1.02,1.05,1.04,0.988
CN(C)c1ccc(N=NS(=O)(=O)[O-])cc1.[Na+],1.03,1.02,1.03,0.973,1.01,0.967,1.02,1.03,1.04,0.996,1.03,1.01
CC(C)([CH2][Sn]([CH2]C(C)(C)c1ccccc1)([CH2]C(C)(C)c1ccccc1)[O][Sn]([CH2]C(C)(C)c1ccccc1)([CH2]C(C)(C)c1ccccc1)[CH2]C(C)(C)c1ccccc1)c1ccccc1,0.98,0.999,0.978,0.998,1.03,0.963,0.988,1.06,1.04,0.954,1.02,0.972
CCSC(=O)N(CC)CC,1.04,1,0.994,1,1.02,0.988,0.983,0.915,1.01,0.981,1.06,0.954
CSC(=O)c1cccc2nnsc12,1.01,0.994,0.981,1.03,1.12,0.934,0.953,1.01,0.921,1.01,0.953,0.968
CCOC(=O)NCCOc1ccc(Oc2ccccc2)cc1,0.954,1,0.976,0.956,0.943,1.03,0.949,0.931,0.932,0.974,0.984,0.976
O=S(=O)(Cc1ccc(Cl)cc1)c1ccc(Cl)cc1,0.978,0.97,1.02,1.02,0.977,1.04,1.03,0.995,1,0.98,1.05,1.06

# From the supplement of paper PMC12669032
